An excerpt weighted towards active compounds, which were near 4% of everything screened.
Peg3 promoter: Peg3 promoter activity inhibition; hit rate 1.7% among 360,000; inhibition, % at 20 µM; AID 588405; HeLa PEG-Prom luciferase reporter, luminescence, overnight;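 active = inhibition of at least 50% at 20 µM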
HIF-2a inh: blocks HIF-2a reporter activity; AID 624352; 786-0 RCC cells HIF-2a reporter, luciferase luminescence, overnight; inhibition, % at 18.8 µM; hit rate 0.72% among 360,000;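 active = inhibition of the luminescence signal of 40% or more relative to plate controls, in a single-dose primary screen at 18.75 µM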
MITF TRPM1 inh: MITF TRPM1 promoter inhibition in SK-MEL-5 cells. AID 488899. hit rate 0.83% among 330,000. inhibition, % at 12.5 µM. SK-MEL-5 TRPM1 promoter luciferase, 24 h;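 active = mean inhibition across replicates of 60% or more, whatever share of single replicates reaches that level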
TROY signal inh: blocks TROY-dependent signaling in reporter cells | hit rate 0.98% among 360,000 | Q293 LMP1-TROYcd NF-kB luciferase reporter, 4 h | inhibition, % at 10 µM;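 active = compounds whose plate-normalised and pattern-corrected inhibition of the luciferase reporter signal at the single screening dose is 50% or more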
TWEAK Fn14 block: TWEAK-Fn14 signaling inhibition. hit rate 2% among 360,000. TWEAK-stimulated Fn14 reporter cells, luciferase luminescence, 8 h. inhibition, % at 10 µM; in the data active = inhibition above about 50%
LMP1 NFkB inh: reduces LMP1-driven NF-kappaB luciferase signal | LMP1-induced NF-kappaB luciferase reporter cells, luminescence | inhibition, % at 12.5 µM | hit rate 0.69% among 350,000 | AID 504558; in the data active = inhibition above about 41%
A number is an active result.

What do the screens show for `O=C(c1cc2cc(Cl)cc(Cl)c2oc1=O)N1CCOCC1`?
Peg3 promoter: 55; HIF-2a inh: inactive; MITF TRPM1 inh: inactive; TROY signal inh: inactive; TWEAK Fn14 block: inactive; LMP1 NFkB inh: inactive

How did CCCCCCCN1CCC(=O)N([C@H](CO)c2ccccc2)CC1 do in these assays?
Peg3 promoter: inactive; HIF-2a inh: inactive; MITF TRPM1 inh: inactive; TROY signal inh: inactive; TWEAK Fn14 block: inactive; LMP1 NFkB inh: inactive

How did COc1ccc(CC(=O)N/N=C/c2cc(Br)cs2)cc1OC do in these assays?
Peg3 promoter: inactive; HIF-2a inh: inactive; MITF TRPM1 inh: inactive; TROY signal inh: inactive; TWEAK Fn14 block: 66.9; LMP1 NFkB inh: inactive

Results for Cc1nc(Nc2nc(CSc3ccc(Cl)cc3)cc(=O)[nH]2)nc2ccccc12 ?
Peg3 promoter: inactive; HIF-2a inh: inactive; MITF TRPM1 inh: inactive; TROY signal inh: inactive; TWEAK Fn14 block: inactive; LMP1 NFkB inh: inactive

How did CCCN1C(=O)/C(=C/c2ccc(C)s2)SC1=Nc1ccc(OC)cc1 do in these assays?
Peg3 promoter: inactive; HIF-2a inh: inactive; MITF TRPM1 inh: inactive; TROY signal inh: inactive; TWEAK Fn14 block: inactive; LMP1 NFkB inh: inactive

Results for COc1ccc(CCNC(=O)CSc2ccc(-c3ccncc3)nn2)cc1 ?
Peg3 promoter: inactive; HIF-2a inh: inactive; MITF TRPM1 inh: inactive; TROY signal inh: inactive; TWEAK Fn14 block: inactive; LMP1 NFkB inh: inactive

What do the screens show for `CCOC(=O)N1CCN(S(=O)(=O)c2ccc(F)cc2)CC1`?
Peg3 promoter: inactive; HIF-2a inh: inactive; MITF TRPM1 inh: inactive; TROY signal inh: inactive; TWEAK Fn14 block: inactive; LMP1 NFkB inh: inactive

Results for COc1ccc2nc(Nc3nc(CSc4nc5ccccc5[nH]4)cc(=O)[nH]3)nc(C)c2c1 ?
Peg3 promoter: 98; HIF-2a inh: inactive; MITF TRPM1 inh: inactive; TROY signal inh: 58; TWEAK Fn14 block: 91; LMP1 NFkB inh: inactive

Results for O=C(CSc1nnc(-c2ccc(Cl)cc2)n1Cc1ccco1)Nc1ccc2c(c1)OCCO2 ?
Peg3 promoter: inactive; HIF-2a inh: inactive; MITF TRPM1 inh: inactive; TROY signal inh: 52; TWEAK Fn14 block: inactive; LMP1 NFkB inh: inactive

Results for CN(C)S(=O)(=O)c1ccc(C(=O)NNC(=O)C23CC4CC(CC(C4)C2)C3)cc1 ?
Peg3 promoter: inactive; HIF-2a inh: inactive; MITF TRPM1 inh: inactive; TROY signal inh: inactive; TWEAK Fn14 block: inactive; LMP1 NFkB inh: inactive

What do the screens show for `COc1ccc(C2=Nc3ccccc3N(C(=O)c3ccncc3)C2C(=O)NC(C)(C)C)cc1` (stereo not given)?
HIF-2a inh: inactive

Results for COc1ccc(/C=N/Nc2nc(Nc3ccccc3)nc(N3CCCC3)n2)cc1[N+](=O)[O-] ?
Peg3 promoter: 60.2; HIF-2a inh: inactive; MITF TRPM1 inh: inactive; TROY signal inh: inactive; TWEAK Fn14 block: inactive; LMP1 NFkB inh: inactive

How did CCCOCCc1nnc(N)s1 do in these assays?
Peg3 promoter: inactive; HIF-2a inh: inactive; MITF TRPM1 inh: inactive; TROY signal inh: inactive; TWEAK Fn14 block: inactive; LMP1 NFkB inh: inactive

What do the screens show for `COc1cccc(-c2nnc(SC(C(=O)c3c[nH]c4ccccc34)c3ccccc3)n2C)c1` (stereo not given)?
Peg3 promoter: 53; HIF-2a inh: inactive; MITF TRPM1 inh: inactive; TROY signal inh: inactive; TWEAK Fn14 block: 51; LMP1 NFkB inh: inactive

How did COc1ccc(CNC(=O)Nc2nnc([C@@H]3C[C@H](O)[C@@H](CO)O3)s2)cc1 do in these assays?
Peg3 promoter: inactive; HIF-2a inh: inactive; TROY signal inh: inactive; TWEAK Fn14 block: 63

How did CC1(C(=O)NS(=O)(=O)c2ccc(Cl)cc2)CCN1C(=O)c1ccc(C2CCCCC2)cc1 (stereo not given) do in these assays?
Peg3 promoter: inactive; HIF-2a inh: inactive; TROY signal inh: inactive; TWEAK Fn14 block: inactive

How did O=C1c2cc(Cl)ccc2-c2c(O)cc(Cl)cc21 do in these assays?
Peg3 promoter: 75; HIF-2a inh: inactive; MITF TRPM1 inh: inactive; TROY signal inh: inactive; TWEAK Fn14 block: 54; LMP1 NFkB inh: inactive

Results for O=[N+]([O-])c1ccc(O)c(/C=N/Nc2ccccc2Cl)c1 ?
Peg3 promoter: inactive; HIF-2a inh: inactive; MITF TRPM1 inh: inactive; TROY signal inh: 69; TWEAK Fn14 block: inactive; LMP1 NFkB inh: inactive

Results for O=C(/C=C\Nc1ccc2c(c1)OCO2)c1ccc(Cl)s1 ?
Peg3 promoter: inactive; HIF-2a inh: inactive; MITF TRPM1 inh: inactive; TROY signal inh: inactive; TWEAK Fn14 block: 53; LMP1 NFkB inh: inactive

Results for NC(=O)[C@H]1CC2(CC(c3cccc(NC(=O)COc4ccc(Cl)cc4)c3)=NO2)CN1C(=O)Cc1ccc([N+](=O)[O-])cc1 (stereo not given in full) ?
Peg3 promoter: inactive; HIF-2a inh: inactive; MITF TRPM1 inh: inactive; TROY signal inh: inactive; TWEAK Fn14 block: 65.4; LMP1 NFkB inh: inactive

Results for COc1ccccc1N(Cc1ccccc1)S(=O)(=O)c1cccc(C(=O)Nc2cc(C)ccn2)c1 ?
Peg3 promoter: inactive; HIF-2a inh: inactive; MITF TRPM1 inh: inactive; TROY signal inh: 55.2; TWEAK Fn14 block: 66.2; LMP1 NFkB inh: inactive

What do the screens show for `Cc1nc(-c2ccc(F)cc2)c(CC(=O)N(C)CC(=O)Nc2ccccc2Cl)s1`?
Peg3 promoter: inactive; HIF-2a inh: inactive; MITF TRPM1 inh: inactive; TROY signal inh: inactive; TWEAK Fn14 block: inactive; LMP1 NFkB inh: inactive

How did Cc1ccc(C#CC[N+]2(CC#Cc3ccc(C)cc3)CCCCC2)cc1 do in these assays?
Peg3 promoter: 96.8; HIF-2a inh: inactive; MITF TRPM1 inh: 70.2; TROY signal inh: inactive; TWEAK Fn14 block: inactive; LMP1 NFkB inh: inactive

How did Cc1ccc(S(=O)(=O)c2cn(C)c3cc(N4CCN(C)CC4)c(F)cc3c2=O)c(C)c1 do in these assays?
Peg3 promoter: 76; HIF-2a inh: inactive; MITF TRPM1 inh: inactive; TROY signal inh: inactive; TWEAK Fn14 block: inactive; LMP1 NFkB inh: inactive

How did COc1ccc(NC(=O)CC2CC3CCC2C3)cc1S(=O)(=O)N1CCOCC1 (stereo not given) do in these assays?
Peg3 promoter: inactive; HIF-2a inh: inactive; MITF TRPM1 inh: inactive; TROY signal inh: inactive; TWEAK Fn14 block: inactive; LMP1 NFkB inh: inactive

Results for CCOc1ccc(C2C(C(=O)OC)=CN(C(C)c3ccccc3)C=C2C(=O)OC)cc1 (stereo not given) ?
Peg3 promoter: inactive; HIF-2a inh: inactive; MITF TRPM1 inh: inactive; TROY signal inh: inactive; TWEAK Fn14 block: inactive; LMP1 NFkB inh: inactive

How did CCCCC[C@@H](/C=C/C1C(=O)C=C[C@H]1C/C=C\CCCC(=O)OC)OC(C)=O (stereo not given in full) do in these assays?
Peg3 promoter: 81; HIF-2a inh: inactive; MITF TRPM1 inh: 68; TROY signal inh: inactive; TWEAK Fn14 block: 91; LMP1 NFkB inh: inactive

What do the screens show for `CC(=O)/C(N=Nc1cccc(C(F)(F)F)c1)=C(\C)O`?
Peg3 promoter: inactive; HIF-2a inh: inactive; MITF TRPM1 inh: inactive; TROY signal inh: inactive; TWEAK Fn14 block: inactive; LMP1 NFkB inh: inactive

How did Cc1cccc(NC(=O)CCS(=O)(=O)c2ccc3nc(C)sc3c2)c1 do in these assays?
Peg3 promoter: inactive; HIF-2a inh: inactive; TROY signal inh: inactive; TWEAK Fn14 block: inactive

Results for CCCC#Cc1ccc2c(c1)O[C@H](CN(C)S(=O)(=O)c1cccc(OC)c1)[C@H](C)CN([C@H](C)CO)S2(=O)=O ?
Peg3 promoter: inactive; HIF-2a inh: inactive; TROY signal inh: inactive; TWEAK Fn14 block: inactive; LMP1 NFkB inh: inactive

High-throughput results deposited in PubChem BioAssay by several laboratories.
